# This is a sample that favours compounds with a hit; in the whole collection about 19% have one here.
# HT1080 IDH1KD tx: qHTS for induction of synthetic lethality in tumor cells producing 2HG: qHTS for the HT-1080-IDH1KD cell line | AID 686971, 2013 | HT-1080 IDH1 knockdown viability, ATP luminescence, 48 h | Potency, µM (highest dose often 46.1 µM), most hits filed as cytotoxic | 2% of 360,000 active
#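 After a 2 h attachment period, IDH1KD HT-1080 cells took pin-transferred compound for 48 h at 37 °C; ATP-based luminescence after 10 min room-temperature reagent incubation reported viability.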
# HT1080-NT tox: qHTS for induction of synthetic lethality in tumor cells producing 2HG: qHTS for the HT-1080-NT fibrosarcoma cell line | HT-1080-NT fibrosarcoma viability, CellTiter-Glo ATP luminescence, 48 h | Potency, µM (titrated, usually from 46.1 µM), hits mostly cytotoxic | 1.6% of 360,000 active | AID 686970, 2013;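 further: NT is the 2HG producing partner of a matched IDH1 knockdown line; nearly all actives have a fitted effect of over 55% in size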
#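 Read-out is CellTiter-Glo luminescence after 10 minutes at room temperature, following 48 hours' compound treatment of HT-1080-NT cells (750 cells/well, RPMI, 5% FBS, 37 degrees C).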
# IL-1B inflam inh: qHTS for Inhibitors of Inflammasome Signaling: IL-1-beta AlphaLISA Primary Screen | THP-1 LPS/ATP IL-1B secretion, AlphaLISA, 16 h; stronger effect = lower value | activity change, % at 57.5 µM | 4.7% of 360,000 active | AID 743279, 2014; in the data active means activity change below about -50%; inconclusive means mostly about -30% to -49%
#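 Secreted IL-1B measured by AlphaLISA bead assay after 16 h compound exposure of THP-1 cells; compounds (final up to 57.5 uM) added 1 h before LPS (250 ng/mL) and ATP (1.25 mM) stimulation; lower signal means less secretion.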
# ELG1 repair inh: qHTS screen for small molecules that inhibit ELG1-dependent DNA repair in human embryonic kidney (HEK293T) cells expressing luciferase-tagged ELG1 | HEK293T ELG1-luciferase reporter, luminescence, 16 h; DNA damage induced by 5-fluorouridine | Potency, µM (series often up to 46.1 µM), actives largely listed as inhibitors | 2.3% of 330,000 active; further: nearly all actives have a fitted effect of over 55% in size
#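 In this reporter screen, reduction of luminescence relative to DMSO vehicle indicated activity. Compounds and 5-fluorouridine were added together to 2,000 cells per well, incubated for 16 hr at 37 °C, then developed with ONE-Glo.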
# TDP1 cell CPT: qHTS for Inhibitors of human tyrosyl-DNA phosphodiesterase 1 (TDP1): qHTS in cells in presence of CPT; chicken DT40 Tdp1-/-;hTDP1 cells + 20 nM CPT, ATP luminescence, 48 h; AID 686979, 2013; 12% of 420,000 active; Potency, µM (top dose mostly 46.2 µM), hits mostly inhibitors; further: nearly all actives have a fitted effect of over 55% in size
#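 Chicken DT40 Tdp1-/- cells stably complemented with human TDP1 were seeded at 400 cells/well in medium containing 20 nM camptothecin, exposed to pin-transferred compounds, and grown at 37 °C for at least 48 hr. Viability was read as ATP luminescence.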
# TDP1 cell noCPT: qHTS for Inhibitors of human tyrosyl-DNA phosphodiesterase 1 (TDP1): qHTS in cells in absence of CPT; DT40 Tdp1-/- hTDP1 cells, no CPT, ATP luminescence, 48 h; Potency, µM (top dose mostly 46.2 µM), actives largely listed as inhibitors; 15% of 420,000 active; further: nearly all actives have a fitted effect of over 55% in size
#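 Stably hTDP1-transfected Tdp1-null chicken DT40 cells were treated with library compounds minus camptothecin and grown for at least 48 hr at 37 °C, after which cellular ATP was quantified by luminescence.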
# Hits are given with their value; - = inactive; ? = inconclusive; . = no result given; ! = not confirmed by another sample. Unless noted, the call rests on the fitted dose curve; in most records, active means well fitted curve in the direction sought with a large enough effect; inconclusive means small, poorly fitted or top-dose-only effect, or another doubt; inactive means no such curve, though single readings can be large; an effect the other way counts as inactive or inconclusive.
SMILES,HT1080 IDH1KD tx,HT1080-NT tox,IL-1B inflam inh,ELG1 repair inh,TDP1 cell CPT,TDP1 cell noCPT
O=C(Nc1cccc(Cl)c1)c1ccc(F)c(S(=O)(=O)NCc2ccc3c(c2)OCO3)c1,-,-,-,?,-,26µM
Cc1c(C(=O)Nc2nc(-c3ccccn3)cs2)oc2ccccc12,?,?,-,-,5.2µM,3.7µM
Cc1c(-c2ccccc2)oc2c(C(=O)N3CCN(c4ccccc4F)CC3)cccc2c1=O,-,-,-,?,21µM,21µM
O=C(Nc1nnc(-c2ccc(Cl)cc2)o1)c1cccc(N2C(=O)CCC2=O)c1,-,-,-,-,-,-
COc1ccc(-c2nc3cnc(OC)nc3n(Cc3cccs3)c2=O)cc1,.,.,.,.,-,?
O=S(=O)(NCc1ccc(Cl)cc1)c1ccc2[nH]c3c(c2c1)CCCC3,.,.,.,.,?,5.8µM
Cc1noc(C)c1-c1cncnc1NCCN1CCOCC1,.,.,.,.,-,-
O=C(NCc1ccncc1)c1cnn(-c2nccc(-c3cc4ccccc4o3)n2)c1C1CC1,.,.,.,.,?,-
O=C(CSC1=Nc2ccccc2N=C(c2ccc(F)cc2)C1)Nc1cccc(C(F)(F)F)c1,.,.,.,.,?,23µM
CCOc1ncccc1C(=O)NCC(c1ccco1)N1CCCCC1 (stereo unspecified),-,-,-,-,21µM,?
CC(=O)c1ccc2c(c1)N(CCCN1CCC(CCO)CC1)c1ccccc1S2,.,.,-,-,11µM!,?
CCc1nnc2c3ccccc3nc(Nc3ccccc3OC)n12,.,.,.,.,-,?
CCCCCCC(=O)NNC(=O)c1c(O)c2ccccc2n(CCC)c1=O,-,-,-,?,?,?
CCN(CC)c1nc2c(S(=O)(=O)c3cccc(Cl)c3)nnn2c2ccsc12,.,.,.,.,8.2µM,21µM
CC(C)CN(C(=O)COC(=O)CSc1ccc(Br)cc1)C1CCS(=O)(=O)C1 (stereo unspecified),-,-,-,-,-,-
O=C(Cn1cc(COc2c(F)c(F)cc(F)c2F)nn1)c1ccc(O)cc1,-,-,-,.,-,-
CCC(=O)N(CCC(c1ccccc1)c1ccco1)Cc1cccs1 (stereo unspecified),?,-,-,-,16.4µM,20.6µM
O=S1(=O)NC(=NCc2ccco2)c2ccccc21,-,-,-,-,-,-
C=C1C(=O)C2=CC1CCC(=O)C1(C)CCC(OC(C)=O)C(C)(C)C1CC2O (stereo unspecified),5.8µM,-,-107,.,2.1µM,2.1µM
COc1ccc(C(=O)NC[C@H]2O[C@@H](n3cnc4c(N)ncnc43)[C@H](O)[C@@H]2O)cc1OC,-,-,-,.,-,-
COc1ccc(CCNC(=O)CCn2c(=O)c3cccn3c3ccc(F)cc32)cc1OC,.,.,.,.,?,16.4µM
O=C(CCn1cccn1)Nc1ccc2c(c1)OCCO2,-,-,-,?,-,-
COC(=O)c1ccc(CNC(=O)Cn2nnnc2CN(C)C(C)C)cc1,-,-,-,-,-,-
Cc1cccc(-c2nn3c(=O)cc(CN4CCN(C(=O)/C=C/c5ccccc5)CC4)nc3s2)c1,.,.,.,.,-,?
CCOc1ccccc1CNC(=O)Cn1nc(N2CCN(c3ccccc3)CC2)ccc1=O,.,.,.,.,20.6µM,20.6µM
CCOc1ccc(S(=O)(=O)N(CC(=O)N2CCc3ccccc32)Cc2ccco2)cc1,-,-,-,?,18µM,?
COc1cccc(/C=N/n2c(C3CCCCC3)n[nH]c2=S)c1,-,-,-,-,-,?
COCCNC(=O)C1(C)CCCN(Cc2ccc(Oc3ccccc3)cc2)C1 (stereo unspecified),-,-,-,.,?,21µM

# High-throughput results (PubChem BioAssay)
